{"source": "PubChem BioAssay (NCATS)", "note": "Values joined by “and” are separate entries in the source; they are usually repeats but may differ in a detail not shown here. Identical values can stand only once. Results filed as inconclusive are left out. The source holds several records for some structures; these can differ, active in one and inactive in another. Active and inactive are the calls of the source. The call rests on the fitted dose curve; in most records, active means well fitted inhibition curve with a large enough effect in the repeat runs; inconclusive means weak or mixed curves; inactive means flat fitted curve, though single readings scatter. On the % scale 0 is the no-effect control and ±100 the full control effect; potency means the concentration at half of the fitted maximal effect.", "data": [{"biological_target": "Cytochrome P450 2D6 (Homo sapiens) (UniProt P10635)", "sequence (P10635 whole entry, looked up)": "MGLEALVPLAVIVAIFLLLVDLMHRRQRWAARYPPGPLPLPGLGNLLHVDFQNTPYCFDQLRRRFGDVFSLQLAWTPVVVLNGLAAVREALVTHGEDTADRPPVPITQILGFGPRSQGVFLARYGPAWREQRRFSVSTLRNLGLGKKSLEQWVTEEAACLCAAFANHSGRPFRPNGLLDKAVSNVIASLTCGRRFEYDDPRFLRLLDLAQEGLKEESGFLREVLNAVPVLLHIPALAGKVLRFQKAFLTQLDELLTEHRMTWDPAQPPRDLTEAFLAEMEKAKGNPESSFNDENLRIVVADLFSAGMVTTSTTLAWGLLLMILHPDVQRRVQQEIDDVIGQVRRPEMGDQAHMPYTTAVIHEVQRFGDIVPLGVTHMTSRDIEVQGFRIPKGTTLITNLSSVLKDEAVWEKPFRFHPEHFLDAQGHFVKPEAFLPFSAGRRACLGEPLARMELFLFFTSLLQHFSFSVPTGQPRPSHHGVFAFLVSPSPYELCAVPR", "test": "Cytochrome P450 family 2 subfamily D member 6 (CYP2D6) small molecule antagonists: luciferase biochemical (cell-free) qHTS assay (AID 1645840); further: nearly all actives have a fitted effect of over 55% in size", "conditions": "P450-Glo CYP2D6 enzyme, luciferin luminescence, 1 h; series mostly up to 57.4 µM; activity change, negative = inhibition: at the top concentration", "outline": "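P450-Glo CYP2D6 system: proluciferin substrate converted by enzyme to luciferin, read by luminescence proportional to activity. Enzyme-substrate mix with compound 10 min at room temperature, then NADPH regeneration 1 h before detection reagent.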", "values": [{"smiles": "O=C(O)c1cc(=O)c2c3nc4ccccc4oc-3cc(=O)c2[nH]1", "Potency": "1.9 µM (active)"}, {"smiles": "Cc1c(C)c2c(c(C)c1O)CC[C@@](C)(CCC[C@H](C)CCC[C@H](C)CCCC(C)C)O2", "activity change, negative = inhibition": "8.66% (inactive)"}, {"smiles": "CNC1CCN(C(Cc2cccc(-c3ccncc3)c2)C(=O)c2sc3c(F)ccc(F)c3c2Cl)CC1", "note": "(configuration not stated)", "Potency": "0.19 µM (active)"}, {"smiles": "Cc1ccc(C(=O)Nc2ccc(Oc3cc4cnn(C)c4cc3-c3cn[nH]c3)c(F)c2)c(=O)n1-c1ccc(F)cc1", "activity change, negative = inhibition": "7.07% (inactive)"}, {"smiles": "CCCCC(C)(O)C/C=C/[C@H]1[C@H](O)CC(=O)[C@@H]1CCCCCCC(=O)OC", "note": "(some centres not stated)", "Potency": "10.7 µM (active)"}, {"smiles": "C[C@]12C=CC(=O)C=C1CC[C@@H]1[C@@H]2[C@@H](O)C[C@@]2(C)[C@H]1CC[C@]2(O)C(=O)COC(=O)CCC(=O)O", "activity change, negative = inhibition": "4.99% (inactive)"}, {"smiles": "O=C(c1ccccn1)c1cnn2c(-c3ccncc3)ccnc12", "Potency": "13.5 µM (active)"}, {"smiles": "C[C@@H]1[C@H](O)[C@@H](C)/C=C/C=C\\C=C\\C=C\\C=C\\C=C\\C=C\\[C@H](O[C@@H]2O[C@H](C)[C@@H](O)[C@H](N)[C@@H]2O)C[C@@H]2O[C@](O)(C[C@@H](O)C[C@@H](O)[C@H](O)CC[C@@H](O)C[C@@H](O)CC(=O)O[C@H]1C)C[C@H](O)[C@H]2C(=O)O", "note": "(stereo in doubt)", "activity change, negative = inhibition": "-12.4% (inactive)"}, {"smiles": "Nc1c(N=Nc2ccc(-c3ccc(N=Nc4cc(S(=O)(=O)O)c5ccccc5c4N)cc3)cc2)cc(S(=O)(=O)O)c2ccccc12", "Potency": "7.56 µM (active)"}, {"smiles": "C[C@@H](Nc1cc(NS(=O)(=O)N2CCC2)nc(SCc2cccc(F)c2F)n1)[C@@H](O)CO", "activity change, negative = inhibition": "-3.93% (inactive)"}, {"smiles": "NC(=O)c1ncn(C2OC(CO)C(O)C2O)n1", "note": "(configuration not stated)", "activity change, negative = inhibition": "-18.6% (inactive)"}, {"smiles": "COc1cccc(-c2ccc([C@@H](Oc3cc(-c4ccc(C[C@H](N)C(=O)O)cc4)nc(N)n3)C(F)(F)F)cc2)c1", "activity change, negative = inhibition": "-16.2% (inactive)"}, {"smiles": "O=C(COc1ccc(Cl)cc1)NC1CCC(NC(=O)COc2ccc(Cl)cc2)CC1", "note": "(configuration not stated)", "activity change, negative = inhibition": "12.3% (inactive)"}, {"smiles": "CCc1cc2c(=O)c(-c3nc4ccccc4s3)coc2c(CN2CCCCC2)c1O", "activity change, negative = inhibition": "1.75% (inactive)"}, {"smiles": "Nc1nc(N)c2nc(CNc3ccc(C(=O)N[C@@H](CCC(=O)O)C(=O)O)cc3)cnc2n1", "activity change, negative = inhibition": "-3.21% (inactive)"}, {"smiles": "CC1(C)CC(=O)N(CCCCN2CCN(c3ncccn3)CC2)C(=O)C1", "activity change, negative = inhibition": "-27.4% (inactive)"}, {"smiles": "OCC(S)CS", "note": "(configuration not stated)", "Potency": "16.9 µM (active)"}, {"smiles": "C=Cc1cc(O)cc2nc(-c3ccc(O)c(F)c3)oc12", "Potency": "21.3 µM (active)"}, {"smiles": "CNC(=O)Nc1ccc(OC)c(NC(=O)NC(=O)c2cc(F)c(F)cc2Cl)c1", "activity change, negative = inhibition": "16.3% (inactive)"}, {"smiles": "O=C(O)CCC(=O)C(=O)O", "activity change, negative = inhibition": "-2.41% (inactive)"}, {"smiles": "Cc1cn2c(N)c(Cl)cc(C(=O)NCC3CCN(CC(C)C)CC3)c2n1", "Potency": "4.77 µM (active)"}, {"smiles": "O=C(Nc1ccc(Br)cc1)c1cc(Br)c(Br)s1", "Potency": "9.52 µM (active)"}, {"smiles": "Clc1cc(Cl)c(OCC#CI)cc1Cl", "Potency": "0.674 µM (active)"}, {"smiles": "COC(=O)CCC(=O)CN", "activity change, negative = inhibition": "15.9% (inactive)"}, {"smiles": "O=c1c2cccnc2n(-c2cccc([N+](=O)[O-])c2)c(=O)n1Cc1ccncc1", "Potency": "1.51 µM (active)"}, {"smiles": "c1nc(NC2CCCCCC2)c2cc(CNC[C@H]3CCCO3)sc2n1", "Potency": "19 µM (active)"}, {"smiles": "CCCCCCCC(=O)O", "activity change, negative = inhibition": "5.43% (inactive)"}, {"smiles": "CC(C)N=c1cc2n(-c3ccc(Cl)cc3)c3ccccc3nc-2cc1Nc1ccc(Cl)cc1", "Potency": "1.34 µM (active)"}, {"smiles": "CNC(=O)O[C@H]1COc2ccc(N3CCN(C4COC4)CC3)cc2[C@@H]1NC(=O)c1ccc(F)cc1", "activity change, negative = inhibition": "13.7% (inactive)"}, {"smiles": "CC(=O)N1CCN(NC(=O)c2ccc(F)cc2)CC1", "activity change, negative = inhibition": "4.56% (inactive)"}, {"smiles": "NS(=O)(=O)OC[C@@H]1C[C@@H](n2ccc3c(N[C@H]4CCc5ccccc54)ncnc32)C[C@@H]1O", "Potency": "inactive and 8.49 µM (active)"}, {"smiles": "CO[C@@H](Cc1ccc(OCCc2nc(-c3ccccc3)oc2C)c2ccsc12)C(=O)O", "activity change, negative = inhibition": "-23.1% (inactive)"}]}]}
